In PubChem BioAssay (NCATS):
Results filed as inconclusive are left out. Active and inactive are the calls of the source. Unless noted, calls come from the whole dose curve; as a rule, active = well fitted curve in the direction sought with a large enough effect; inconclusive = small, poorly fitted or top-dose-only effect, or another doubt; inactive = no such curve, though single readings can be large; an effect the other way counts as inactive or inconclusive.

Tests used:
[1] = Cytometric Cell-Based qHTS for Inhibitors of the mTORC1 Signaling Pathway in MEF (Tsc2-/-, p53-/-) Cells (AID 2660);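 note: percent of cells above a phospho-rpS6 to PI ratio cutoff in each well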
Summary of the method: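 Immunofluorescence qHTS of rpS6 Ser235/236 phosphorylation: MEFs (Tsc2-/-, p53-/-) treated 24 h, 37 C, in DMEM + 10% FBS. Alexa-488 signal normalized to PI count, referenced to rapamycin (7.5 nM) and DMSO; PI cell number recorded for viability.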

[2] = High Content Imaging Cell-Based qHTS for Inhibitors of the mTORC1 Signaling Pathway in MEF (Tsc2-/-, p53-/-) Cells (AID 2666); settings: at 38.3 µM (top of the series);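 note: percent of cells scored positive for phospho-rpS6 Ser235/236 immunostaining by imaging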
Summary of the method: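 Read-out: % positive cells per well, with thresholds from highest- and lowest-signal wells, based on phospho-rpS6 (Ser235/236) intensity normalized to Hoechst nuclear stain. Cells: Tsc2-/-, p53-/- MEFs carrying empty vector; compound 24 hrs, 37 degree Celsius.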

[3] = High Content Imaging Cell-Based qHTS for Inhibitors of the mTORC1 Signaling Pathway in MEF Cells (AID 2667);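 note: Tsc2-/- p53-/- MEFs stably re-expressing wild-type Tsc2 exposed 24 h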
Summary of the method: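 MEF (Tsc2-/-, p53-/-, WT Tsc2 re-expressed); cpd 24 h, 37 °C; PFA fix; Alexa-488 anti-p-rpS6 Ser235/236, PI, Hoechst; IN Cell imaging; Hoechst/Alexa-488 intensity ratio; % active cells, thresholds set from rapamycin and DMSO wells.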

[4] = Cytometry Cell-Based qHTS for Inhibitors of the mTORC1 Signaling Pathway in MEF cells (AID 2668);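 note: Tsc2-/- p53-/- mouse embryonic fibroblasts stably re-expressing wild-type Tsc2; percent cells positive for phospho-rpS6 Ser235/236 relative to propidium iodide stain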
Summary of the method: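 Read-out: phospho-rpS6 Ser235/236 immunofluorescence normalized to propidium iodide intensity, scored as % active cells against a rapamycin (7.5 nM) threshold. Cells: Tsc2-/-, p53-/- MEFs stably expressing WT Tsc2, compound-treated 24 hrs at 37 degree Celsius.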

[5] = biological target: Ubiquitin carboxyl-terminal hydrolase 2 (Homo sapiens) (UniProt O75604); assay: qHTS Validation Assay for Inhibitors of Ubiquitin-specific Protease USP2a Using CHOP2 as the Reporter (AID 463106)
Summary of the method: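 USP2 core (10nM final) was preincubated with compound for 30min at RT in 20mM Tris-HCl pH 8.0, 2mM CaCl2, 2mM beta-mercaptoethanol, 0.05% CHAPS. Ub-CHOP2 and reporter substrate (25nM each) were added, and fluorescence (Ex 485/Em 531nm) was read after 60min.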

[6] = biological target: DNA polymerase III PolC-type (Bacillus subtilis (strain 168)) (UniProt P13267); assay: qHTS Validation Assay for the Inhibitors of DNA Replication in Gram-Positive Bacteria (AID 485295);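 note: reconstituted holoenzyme with PolC plus beta clamp SSB and primase; PicoGreen fluorescence of double-stranded DNA made on primed circular M13 template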
Summary of the method: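 PicoGreen fluorescence (ex 480–485/em 535–540 nm) reports dsDNA synthesized on ssM13Gori template with dNTPs/NTPs. Enzyme: holoenzyme rebuilt from purified PolC, beta subunit, SSB and primase. Compound preincubated before substrate addition; RT throughout.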

[7] = biological target: Tumor susceptibility gene 101 protein (Homo sapiens) (UniProt Q99816); assay: qHTS Validation Assay for Iinhibitors of HIV-1 Budding by Blocking the Interaction of PTAP/TSG101 (AID 485342; calls by dose curve)
Tumor susceptibility gene 101 protein (Homo sapiens), sequence (Q99816 whole entry, looked up, the tested form may be a part): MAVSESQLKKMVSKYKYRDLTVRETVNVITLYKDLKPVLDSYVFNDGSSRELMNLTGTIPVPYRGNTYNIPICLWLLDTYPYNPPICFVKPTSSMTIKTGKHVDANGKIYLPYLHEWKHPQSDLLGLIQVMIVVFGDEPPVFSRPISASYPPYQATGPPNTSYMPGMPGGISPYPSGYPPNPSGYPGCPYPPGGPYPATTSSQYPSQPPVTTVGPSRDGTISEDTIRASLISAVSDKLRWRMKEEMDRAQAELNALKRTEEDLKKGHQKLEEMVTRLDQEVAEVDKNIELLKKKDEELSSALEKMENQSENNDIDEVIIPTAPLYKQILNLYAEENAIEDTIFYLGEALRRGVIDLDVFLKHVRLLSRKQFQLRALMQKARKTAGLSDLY
Summary of the method: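 FP read-out: FITC-PTAP peptide, 50 nM final, binding Tsg101 binding domain, 10 uM final; 20 min r.t.; 10 mM HEPES pH 7.5, 0.15 M NaCl, 0.01% Tween 20, 3 mM EDTA, 0.1 mM TCEP.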

[8] = biological target: Beta-2 adrenergic receptor (Homo sapiens) (UniProt P07550); assay: qHTS validation assay of beta-arrestin-biased ligands of beta2-adrenergic receptor (AID 485366)
Beta-2 adrenergic receptor (Homo sapiens), sequence (P07550 whole entry, looked up): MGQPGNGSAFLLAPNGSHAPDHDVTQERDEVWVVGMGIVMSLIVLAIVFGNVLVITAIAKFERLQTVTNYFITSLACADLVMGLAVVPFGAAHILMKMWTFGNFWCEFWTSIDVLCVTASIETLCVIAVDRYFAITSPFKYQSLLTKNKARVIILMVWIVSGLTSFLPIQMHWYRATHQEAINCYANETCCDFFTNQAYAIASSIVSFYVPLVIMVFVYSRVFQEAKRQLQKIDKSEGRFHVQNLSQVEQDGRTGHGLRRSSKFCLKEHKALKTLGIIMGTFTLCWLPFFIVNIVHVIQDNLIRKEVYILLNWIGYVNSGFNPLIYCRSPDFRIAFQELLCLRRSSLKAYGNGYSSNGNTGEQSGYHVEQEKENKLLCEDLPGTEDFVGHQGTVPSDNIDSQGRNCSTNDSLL
Summary of the method: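 Arrestin-recruitment (Tango) reporter: ligand-bound beta2-AR recruits beta-arrestin, releasing tTA, which upregulates luciferase. Titrations of up to 46 microM incubated 18 hr at 37 degrees C before luminescent readout.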

[9] = biological target: ATP-dependent 6-phosphofructokinase (Trypanosoma brucei brucei) (UniProt O15648); assay: qHTS Validation Assay to Find Inhibitors of T. brucei phosphofructokinase (AID 485368)
ATP-dependent 6-phosphofructokinase (Trypanosoma brucei brucei), sequence (O15648 whole entry, looked up): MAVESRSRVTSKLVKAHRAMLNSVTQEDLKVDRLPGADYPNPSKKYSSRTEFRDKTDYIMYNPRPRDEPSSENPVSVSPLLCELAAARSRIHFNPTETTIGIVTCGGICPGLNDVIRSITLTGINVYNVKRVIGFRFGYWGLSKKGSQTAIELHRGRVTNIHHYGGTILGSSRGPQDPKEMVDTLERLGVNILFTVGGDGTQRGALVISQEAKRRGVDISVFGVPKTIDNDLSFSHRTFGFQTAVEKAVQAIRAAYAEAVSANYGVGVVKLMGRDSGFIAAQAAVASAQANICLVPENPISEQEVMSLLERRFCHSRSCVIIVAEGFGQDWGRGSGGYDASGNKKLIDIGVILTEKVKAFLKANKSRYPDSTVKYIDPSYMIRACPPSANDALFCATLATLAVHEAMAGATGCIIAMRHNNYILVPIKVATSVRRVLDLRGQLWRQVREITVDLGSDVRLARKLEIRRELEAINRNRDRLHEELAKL
Summary of the method: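 Steps: substrate mix (0.5 mM F6P, 0.1 mM ATP, MgCl2, TEA pH 8.0); compound; 1.25 nM T. brucei PFK; 45 min RT; ATP depletion 10 min; ADP-to-ATP detection 10 min; luminescence read; curve fitting and classification.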

[10] = biological target: Thioredoxin reductase 1, cytoplasmic (Rattus norvegicus) (UniProt O89049); assay: qHTS Assay for Substrates of Mammalian Selenoprotein Thioredoxin Reductase 1 (TrxR1) (AID 488772);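 note: NADPH fluorescence in the first read after selenite addition and not the 8 min delta; a drop in NADPH fluorescence below the no-compound background marks a TrxR1 substrate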
Thioredoxin reductase 1, cytoplasmic (Rattus norvegicus), sequence (O89049 whole entry, looked up): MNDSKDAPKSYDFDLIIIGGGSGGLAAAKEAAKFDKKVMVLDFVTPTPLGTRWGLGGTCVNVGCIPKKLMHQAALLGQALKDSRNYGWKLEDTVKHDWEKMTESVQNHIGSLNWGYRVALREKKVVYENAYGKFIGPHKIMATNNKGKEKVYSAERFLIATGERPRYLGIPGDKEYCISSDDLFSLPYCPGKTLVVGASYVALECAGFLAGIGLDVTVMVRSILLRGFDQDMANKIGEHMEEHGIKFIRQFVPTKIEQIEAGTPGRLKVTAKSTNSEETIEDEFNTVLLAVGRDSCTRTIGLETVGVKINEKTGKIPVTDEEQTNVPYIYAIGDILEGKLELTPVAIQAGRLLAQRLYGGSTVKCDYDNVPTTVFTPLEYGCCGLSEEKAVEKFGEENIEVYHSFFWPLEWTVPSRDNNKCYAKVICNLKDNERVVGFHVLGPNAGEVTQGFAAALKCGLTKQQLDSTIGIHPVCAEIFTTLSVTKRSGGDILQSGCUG
Summary of the method: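 Quantitative HTS in Tris-HCl buffer at pH 7.5 with EDTA and Tween-20, using rat TrxR1, 400 uM NADPH and 400 uM selenite (final). A fall in initial NADPH fluorescence relative to background marked substrate behaviour.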

[11] = biological target: Thioredoxin reductase 1, cytoplasmic (Rattus norvegicus) (UniProt O89049); assay: qHTS Assay for Inhibitors of Mammalian Selenoprotein Thioredoxin Reductase 1 (TrxR1) (AID 488773); settings: Potency: inhibition;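 note: drop in NADPH fluorescence over an 8 min run after selenite addition; nearly all actives have a fitted effect of over 40% in size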
Summary of the method: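 Steps: enzyme (90 nM) plus NADPH (400 uM final), 5 min at ~22 deg C; compound added, 15 min; selenite (400 uM final) added; fluorescence followed for 8 min. Concentration-response curves derived from the normalized delta values.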

[12] = biological target: M-phase phosphoprotein 8 (Homo sapiens) (UniProt Q99549); assay: qHTS Validation Assay for Inhibitors for MPP8 Chromodomain Interactions with Methylated Histone Tails (AID 488949);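 note: AlphaScreen signal from MPP8 chromodomain bound to biotinylated H3K9me3 peptide; top concentration of the series differs between compounds; nearly all actives have a fitted effect of over 55% in size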
M-phase phosphoprotein 8 (Homo sapiens), sequence (Q99549 whole entry, looked up): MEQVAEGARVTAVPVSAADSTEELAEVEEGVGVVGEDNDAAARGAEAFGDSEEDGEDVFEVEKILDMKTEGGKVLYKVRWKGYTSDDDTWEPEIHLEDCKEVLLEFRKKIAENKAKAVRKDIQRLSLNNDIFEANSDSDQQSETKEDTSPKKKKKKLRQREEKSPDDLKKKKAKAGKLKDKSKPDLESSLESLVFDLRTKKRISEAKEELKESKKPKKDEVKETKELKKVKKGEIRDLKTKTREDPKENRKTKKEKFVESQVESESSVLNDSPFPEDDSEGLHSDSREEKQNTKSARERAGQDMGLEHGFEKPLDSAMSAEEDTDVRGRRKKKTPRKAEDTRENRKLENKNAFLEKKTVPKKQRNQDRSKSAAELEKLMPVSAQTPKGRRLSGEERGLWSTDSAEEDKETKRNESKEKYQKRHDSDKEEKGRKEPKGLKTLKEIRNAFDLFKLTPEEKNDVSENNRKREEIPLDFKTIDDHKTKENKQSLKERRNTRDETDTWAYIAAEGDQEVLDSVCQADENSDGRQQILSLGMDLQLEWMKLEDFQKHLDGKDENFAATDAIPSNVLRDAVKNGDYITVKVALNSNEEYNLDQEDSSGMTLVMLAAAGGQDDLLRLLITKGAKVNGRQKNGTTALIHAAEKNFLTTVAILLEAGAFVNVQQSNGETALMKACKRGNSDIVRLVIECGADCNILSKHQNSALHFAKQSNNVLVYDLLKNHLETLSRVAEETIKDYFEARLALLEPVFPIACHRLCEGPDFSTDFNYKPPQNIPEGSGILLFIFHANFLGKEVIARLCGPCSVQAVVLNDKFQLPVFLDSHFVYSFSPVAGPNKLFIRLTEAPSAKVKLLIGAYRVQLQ
Summary of the method: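 AlphaScreen read-out: streptavidin donor and nickel chelate acceptor beads (final 10 ug/mL), 30 min in the dark at RT. Complex of 50 nM MPP8 and 50 nM b-H3(1-18)K9me3 peptide had been exposed to compounds for 30 min beforehand.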

[13] = biological target: D(1A) dopamine receptor (Homo sapiens) (UniProt P21728); assay: HTS Assay for Allosteric Agonists of the Human D1 Dopamine Receptor: Primary Screen for Agonists (AID 488981)
D(1A) dopamine receptor (Homo sapiens), sequence (P21728 whole entry, looked up): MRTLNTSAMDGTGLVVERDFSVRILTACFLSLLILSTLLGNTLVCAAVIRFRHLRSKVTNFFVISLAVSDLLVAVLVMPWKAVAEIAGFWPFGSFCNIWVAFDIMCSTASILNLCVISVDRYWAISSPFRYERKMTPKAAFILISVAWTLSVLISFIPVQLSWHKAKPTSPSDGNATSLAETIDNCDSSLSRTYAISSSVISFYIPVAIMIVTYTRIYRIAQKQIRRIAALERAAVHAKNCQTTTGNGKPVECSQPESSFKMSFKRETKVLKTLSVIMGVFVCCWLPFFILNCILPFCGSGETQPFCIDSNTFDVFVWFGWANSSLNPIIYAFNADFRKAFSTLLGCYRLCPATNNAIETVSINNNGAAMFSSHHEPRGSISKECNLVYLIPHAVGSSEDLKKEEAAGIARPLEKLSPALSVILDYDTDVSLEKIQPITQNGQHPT
Summary of the method: (§1)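 Tetracycline-induced HEK293 T-REx cells force-coupled to calcium signalling were incubated overnight at 30 C and dye-loaded at room temperature. Calcium flux over 180 s after compound addition flagged agonists; a further 180 s read after EC20 dopamine flagged potentiators.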

[14] = biological target: D(1A) dopamine receptor (Homo sapiens) (UniProt P21728); assay: HTS Assay for Allosteric Agonists of the Human D1 Dopamine Receptor: Primary Screen for Potentiators (AID 488982)
Summary of the method: as §1

[15] = biological target: D(1A) dopamine receptor (Homo sapiens) (UniProt P21728); assay: HTS Assay for Allosteric Agonists of the Human D1 Dopamine Receptor: Primary Screen for Antagonists (AID 488983);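 note: calcium flux response to an EC80 dopamine challenge measured with no-wash dye; nearly all actives have a fitted effect of over 65% in size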
Summary of the method: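 Screening of inducible HEK293 T-REx D1 cells: compound first, EC80 dopamine 180 s later, each phase read kinetically for calcium over 180 s.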

[16] = Nrf2 qHTS screen for inhibitors: Validation (AID 493153; active = well fitted inhibition curve with a large enough effect in the main read-out, with a control signal flat, not every such curve was filed as active); settings: viability change: measured here: cytotoxicity max response
Summary of the method: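 Dose-response validation uses reporter A549 cells with firefly luciferase under an antioxidant response element. Compounds stay on cells 18-24 h at 37°C, and luminescence indicates Nrf2-driven transcription.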

[17] = qHTS for Inhibitors of Cell Surface uPA Generation: Validation Assay (AID 493164);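 note: RAW 264.7 macrophage cells exposed to compound for 18 h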
Summary of the method: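 RAW 264.7, 4000 cells/well, o/n plating; cpd 7-pt 1:5 dilution 2.45 nM–38.3 uM final; 18 h, 37 C/5% CO2; ATP-Lite, 5 s luminescence exposure.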

[18] = biological target: Phosphoglycerate kinase, glycosomal (Trypanosoma brucei brucei) (UniProt P07378); assay: qHTS Validation Assay to Find Inhibitors of Phosphoglycerate Kinase (AID 504547)
Summary of the method: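 Substrate/PGK mix plus compound; reaction started with GAPDH (100nM final) to form 1,3-BPG; 60 min RT; Kinase-Glo Plus 10 min; luminescence. TEA 100mM pH 7.6, MgCl2 5mM, Tween-20 0.01%.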

[19] = biological target: phosphoglycerate mutase (Leishmania major) (UniProt Q4Q090); assay: qHTS Validation Assay to Find Inhibitors of Phosphoglycerate Mutase (AID 504548);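 note: end-point luminescence from Kinase-GloPlus after the PGAM reaction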
Summary of the method: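 L. major PGAM (1.25nM final) was added to substrate buffer and pinned compound, incubated 45 minutes at room temperature, then Kinase-GloPlus added; luminescence read after 10 minutes. Buffer: 100 mM TEA pH 7.6, 5 mM MgCl2, 0.01% Tween-20.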

[20] = biological target: Ubiquitin carboxyl-terminal hydrolase 1 (Homo sapiens) (UniProt O94782); assay: Inhibitors of USP1/UAF1: Pilot qHTS (AID 504865);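 note: rhodamine fluorescence freed from ubiquitin-rhodamine substrate followed over time; top concentration of the series differs between compounds; nearly all actives have a fitted effect of over 35% in size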
Ubiquitin carboxyl-terminal hydrolase 1 (Homo sapiens), sequence (O94782 whole entry, looked up): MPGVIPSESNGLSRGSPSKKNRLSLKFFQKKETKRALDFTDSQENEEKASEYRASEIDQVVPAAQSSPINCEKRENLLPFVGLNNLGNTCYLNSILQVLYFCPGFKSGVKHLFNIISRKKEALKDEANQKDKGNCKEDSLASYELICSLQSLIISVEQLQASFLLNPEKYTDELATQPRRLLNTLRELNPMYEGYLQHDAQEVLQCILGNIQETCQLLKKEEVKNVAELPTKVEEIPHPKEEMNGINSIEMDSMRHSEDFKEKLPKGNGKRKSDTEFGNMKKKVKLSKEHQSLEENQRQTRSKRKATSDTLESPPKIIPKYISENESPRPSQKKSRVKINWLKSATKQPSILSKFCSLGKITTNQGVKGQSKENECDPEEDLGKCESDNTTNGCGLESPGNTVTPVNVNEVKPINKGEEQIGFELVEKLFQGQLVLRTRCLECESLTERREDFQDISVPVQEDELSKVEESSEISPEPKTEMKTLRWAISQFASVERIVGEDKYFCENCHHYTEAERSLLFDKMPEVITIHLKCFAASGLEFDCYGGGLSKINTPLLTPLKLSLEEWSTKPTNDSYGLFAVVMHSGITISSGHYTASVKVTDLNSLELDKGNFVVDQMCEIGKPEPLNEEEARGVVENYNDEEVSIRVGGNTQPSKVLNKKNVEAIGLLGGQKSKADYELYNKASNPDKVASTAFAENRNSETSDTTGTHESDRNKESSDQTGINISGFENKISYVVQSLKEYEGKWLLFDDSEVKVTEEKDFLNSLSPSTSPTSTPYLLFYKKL
Summary of the method: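 1nM USP1/UAF1 + cpd, 15 min RT; start w/ Ub-Rho 150nM final; kinetic FL 480/540 nm, 6 reads q60 s. Buffer 50mM HEPES pH 7.8, 0.5mM EDTA, 1mM TCEP, 0.01% Tween-20, 0.1 mg/ml BSA.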

[21] = qHTS for Inhibitors of ATXN expression: Validation of Cytotoxic Assay (AID 588349);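 note: cells exposed to compound for 72 hr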
Summary of the method: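 HEK293, compound dose series, 72 hr / 37 degrees C; viability via CellTiter Glo (intracellular ATP).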

[22] = qHTS for Inhibitors of ATXN expression: Validation (AID 588378); note: nearly all actives have a fitted effect of over 75% in size
Summary of the method: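 Cells: HEK293-ATXN2-FFLuc, phenol-red free DMEM, 2 h attachment. Compound pin-transfer, 24 h, 37 degrees C, 5% CO2. CellTiter-Fluor 30 min, Ex405/Em525; Bright-Glo 5 min, luminescence 2 s exposure.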

[23] = biological target: Glutaminase kidney isoform, mitochondrial (Homo sapiens) (UniProt O94925); assay: qHTS for Inhibitors of Glutaminase (GLS): LOPAC Validation (AID 624146);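 note: glutamate product detected by oxidase and peroxidase coupled Amplex red fluorescence gain; nearly all actives have a fitted effect of over 60% in size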
Glutaminase kidney isoform, mitochondrial (Homo sapiens), sequence (O94925 whole entry, looked up, canonical isoform): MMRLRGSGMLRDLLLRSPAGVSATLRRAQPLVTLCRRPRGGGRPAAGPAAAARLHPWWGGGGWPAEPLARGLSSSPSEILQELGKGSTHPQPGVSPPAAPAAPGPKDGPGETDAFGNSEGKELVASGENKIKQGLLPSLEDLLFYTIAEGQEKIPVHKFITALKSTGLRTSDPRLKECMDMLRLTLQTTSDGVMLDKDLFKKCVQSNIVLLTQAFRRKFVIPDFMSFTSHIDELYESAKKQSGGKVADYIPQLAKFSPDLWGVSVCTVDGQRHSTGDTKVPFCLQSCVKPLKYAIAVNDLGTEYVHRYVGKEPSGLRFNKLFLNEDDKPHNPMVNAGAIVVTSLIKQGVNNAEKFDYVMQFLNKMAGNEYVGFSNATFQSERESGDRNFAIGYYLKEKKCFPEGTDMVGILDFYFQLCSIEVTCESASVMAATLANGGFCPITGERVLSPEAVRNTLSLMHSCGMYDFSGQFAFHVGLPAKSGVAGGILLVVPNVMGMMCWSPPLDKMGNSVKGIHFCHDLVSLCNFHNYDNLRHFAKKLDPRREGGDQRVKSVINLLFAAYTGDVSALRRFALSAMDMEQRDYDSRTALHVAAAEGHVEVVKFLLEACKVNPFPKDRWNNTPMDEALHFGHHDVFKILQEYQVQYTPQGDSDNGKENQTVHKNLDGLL
Summary of the method: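 hKGA in 45 mM KH2PO4 pH 8.2, 0.02% Tween-20 with pin-transferred compounds; 1 mM L-glutamine (stock) plus glutamate oxidase/HRP/Amplex Red coupling added. Fluorescence read initially and after 30 min at RT.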

[24] = qHTS of Trypanosoma Brucei Inhibitors: LOPAC Validation (AID 624147)
Summary of the method: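 Quantitative HTS: titrated library compounds versus trypanosomal pyruvate kinase in TEA buffer (pH 7.2) containing KCl, MgCl2, BSA and Tween-20. Reactions were initiated with ADP, 130 uM final. Kinase-Glo Plus luminescence was read after 45 min at RT.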

[25] = biological target: Glucagon-like peptide 1 receptor (Homo sapiens) (UniProt P43220); assay: qHTS of GLP-1 Receptor Agonists: LOPAC Validation (AID 624148);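 note: higher luminescence signal means agonism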
Glucagon-like peptide 1 receptor (Homo sapiens), sequence (P43220 whole entry, looked up): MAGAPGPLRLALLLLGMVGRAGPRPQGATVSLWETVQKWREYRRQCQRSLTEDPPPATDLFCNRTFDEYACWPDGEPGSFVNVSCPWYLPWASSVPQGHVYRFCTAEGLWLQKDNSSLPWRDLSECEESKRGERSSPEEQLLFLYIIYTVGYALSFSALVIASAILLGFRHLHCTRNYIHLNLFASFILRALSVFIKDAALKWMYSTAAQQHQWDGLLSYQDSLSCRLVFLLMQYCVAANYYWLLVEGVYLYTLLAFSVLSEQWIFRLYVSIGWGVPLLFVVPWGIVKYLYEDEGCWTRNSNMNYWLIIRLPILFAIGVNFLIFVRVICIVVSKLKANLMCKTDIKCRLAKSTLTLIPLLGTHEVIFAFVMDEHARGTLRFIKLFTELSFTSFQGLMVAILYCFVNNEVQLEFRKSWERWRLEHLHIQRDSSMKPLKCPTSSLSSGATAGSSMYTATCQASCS
Summary of the method: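 HEK293 cells stably co-expressing a cAMP-responsive luciferase reporter and a hypersensitive GLP-1R were plated 12 h at 37 °C and exposed to compounds for 4-6 hr at 37 °C, 5% CO2. Luminescence was read 12 min after adding detection reagent.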

[26] = qHTS of Nrf2 Activators: LOPAC Validation (AID 624149)
Summary of the method: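 ARE reporter activation measured in AREc32 firefly luciferase cells after 24 hr compound exposure; Steady-Glo luminescence.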

[27] = HTS Assay for Allosteric Antagonists of the Human D2 Dopamine Receptor: Hit Validation in HTRF (AID 624455);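 note: stable D1 dopamine receptor cell line scored for blocking the D1 response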
Summary of the method: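 Signal from an HTRF read-out in D1-expressing stable cells gave hit activity as inhibition of the D1 response.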

[28] = qHTS for compounds that reverse cellular toxicity of Amyloid beta (A-beta) peptide in yeast: LOPAC Validation Assay (AID 720559)
Summary of the method: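 OD600 growth readout after 48 hr at 30 C; A-beta-toxic yeast plus pinned compounds in medium. Normalization: DMSO = negative, equimolar FeCl3 + clioquinol = positive.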

[29] = qHTS for Activators of Parkin Expression: LOPAC Validation Assay (NLuc Reporter) (AID 720572)
Summary of the method: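 Neuronal line stably carrying a FLuc/NLuc coincidence reporter under the Parkin promoter, seeded 24 h, then dosed in 7-point series for 24 h at 37 C. NLuc luminescence read after FLuc; normalized to DMSO and positive control (100%).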

C[C@H](Cc1ccccc1)Nc1ncnc2c1ncn2[C@@H]1O[C@H](CO)[C@@H](O)[C@H]1O
inactive: outcome [1] | outcome [2] | Potency [3] | Potency [4] | Potency [5] | Potency [6] | outcome [7] | outcome [8] | Potency [9] | outcome [10] | Potency [11] | Potency [12] | outcome [13] | outcome [14] | outcome [15] | outcome [16] | outcome [17] | Potency [18] | outcome [19] | Potency [20] | Potency [21] | Potency [22] | Potency [23] | outcome [24] | outcome [25] | outcome [26] | outcome [27] | outcome [28] | outcome [29]
6.66%: viability change [16]
